Screening data from PubChem BioAssay.
PGC1a acetyl inh – inhibitors of PGC1a acetylation signal, primary screen, cell-based, U2OS, AlphaScreen, inhibitor mode. AlphaScreen anti-acetyl-lysine; with virally co-expressed GCN5 acetyltransferase. inhibition, % at 15.6 µM. 350,000 tested, 0.17% active. AID 651687, 2012;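 active = every replicate shows inhibition of at least 40%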
C2C12 statin – suppressors of statin myotoxicity in C2C12 myotubes, primary screen, cell-based, single point, plate reader | AID 602340, 2012 | C2C12 myotubes + simvastatin, ATP luminescence, 48 h; scaled: DMSO 0, geranylgeraniol control 100 | rescue of ATP level, % at 7.49 µM | 330,000 tested, 0.78% active;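 active = mean ATP rescue above about 67%, or every replicate alone reaching that limit, limit read from the data, passing the limit was not always enough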;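 note: myotubes were challenged with 10 µM simvastatin during compound exposure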
Rce1 inhib – yeast Rce1p protease inhibitors, primary screen, biochemical, fluorescence, cell-free homogeneous | CAAX prenyl protease 2 (Saccharomyces cerevisiae (strain ATCC 204508 / S288c)), Q03530 | yeast membranes, quenched prenylated peptide cleavage fluorescence | calls only | 290,000 tested, 0.27% active;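 active = fall in fluorescence gain of 50% or more versus controls, with final raw signal at or below 3038400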
Target sequence (Q03530 whole entry, looked up): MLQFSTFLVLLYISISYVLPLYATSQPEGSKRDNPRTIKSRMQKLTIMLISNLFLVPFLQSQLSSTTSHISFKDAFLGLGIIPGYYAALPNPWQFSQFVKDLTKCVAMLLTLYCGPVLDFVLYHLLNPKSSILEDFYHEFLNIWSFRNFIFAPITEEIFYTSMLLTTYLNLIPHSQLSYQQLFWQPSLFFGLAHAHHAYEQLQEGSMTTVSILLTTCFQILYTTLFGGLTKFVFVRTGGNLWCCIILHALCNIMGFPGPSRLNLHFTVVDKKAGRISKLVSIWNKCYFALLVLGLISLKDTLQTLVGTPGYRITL
AI-2 QS modul – Vibrio harveyi AI-2 quorum sensing modulators, primary screen, JMH597 strain, luminescence/OD600 ratio | Vibrio harveyi JMH597 AI-2 luminescence/OD600 ratio, 9 h; active compounds read low; strain lacks LuxN and CqsS sensors; 0 = neutral-control median | activity change, % at 7.5 µM | 300,000 tested, 0.4% active | AID 2094, 2009; in the data active = activity change below about -75%, passing the limit was not always enough;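 note: luminescence divided by OD600 gain over 9 h not by final OD600 alone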
HIF activator – HIF pathway transcriptional activators, primary screen, cell-based, U2OS HRE-luciferase, luminescence; 300,000 tested, 0.32% active; AID 1910, 2009; activation, % at 7.5 µM (by protocol); U2OS HRE-luciferase reporter; normalized: DMSO 0%, desferrioxamine 100%;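 active = mean activation of at least 10% of the iron chelator positive control signal, with at least half of replicates also reaching 10%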
Hits are given with their value; – = inactive; · = not tested or not shown; + = active, no number. Most compounds without a hit are left out; they make up all but 1.3% or so of the library.

SMILES	PGC1a acetyl inh	C2C12 statin	Rce1 inhib	AI-2 QS modul	HIF activator
N#CCC(=O)NNC(=S)NC(=O)C(c1ccccc1)c1ccccc1	·	·	–	–	–
O=C(Nc1ccc(Nc2ccccc2)cc1)c1ccc(Br)o1	·	–	–	-92.2	–
Cc1nc2c(C(=O)N3CCN(C)CC3)cnn2c(C)c1Cc1ccc(Cl)cc1	–	–	+	–	–
Oc1c(I)cc(Cl)c2cccnc12	–	–	–	-108	–
COCCNCC(=O)NC12CC3CC(CC(C3)C1)C2	–	117.4	–	–	–
C[C@@H]1CN([C@@H](C)CO)C(=O)Cc2cc(N(C)C)ccc2O[C@H]1CN(C)Cc1ccc(C(F)(F)F)cc1	–	97	·	·	·
O=c1c(-c2ccccc2)c(O)c2ccccc2n1-c1ccccc1	·	–	+	–	–
COc1ccccc1C1=NN(C2=NN=C(N)Cc3ncnn32)C(O)(C(F)(F)F)C1 (configuration not stated)	·	·	+	–	–
O=C1NC2(CCCCCC2)Cc2ccccc21	–	–	–	–	–
C[C@@H]1CN([C@@H](C)CO)C(=O)c2cc(Br)cnc2O[C@@H]1CN(C)C(=O)c1ccccc1	–	–	·	·	·
Cc1ccc(S(=O)(=O)CC(=O)c2ccc([N+](=O)[O-])cc2)cc1	–	–	–	–	–
Cc1ccc(-c2ccc([C@@H]3[C@H](CO)N4CCCCN(C(=O)Nc5ccccc5)C[C@@H]34)cc2)cc1	–	·	·	·	·
Cc1[nH]c2ccc(C(C)C)cc2c1CC(=O)O	76	–	–	–	–
COc1ccc(-c2n[nH]c(C)c2-c2cc(OC)ccc2O)cc1	–	134	–	–	–
O=C(NC1CCCN(Cc2ccc(Cl)cc2)C1)c1c(F)cccc1F (configuration not stated)	–	–	–	–	–
COc1ccc(-c2cnc3c(c2)C(=O)N([C@H](C)CO)C[C@@H](C)[C@H](CN(C)S(C)(=O)=O)O3)cc1	–	–	·	·	·
CCn1cc([N+](=O)[O-])c(C(=O)N2N=C(c3ccc4ccccc4c3)CC2c2ccccc2O)n1 (configuration not stated)	–	–	–	–	–
CCN(CC)CCn1nc2c3c(cccc3c1=O)-c1ccccc1-2	·	·	–	–	29.2
O=C(O)CCSCCC(=O)O	–	91	–	–	–
CS(=O)(=O)N(CC(=O)NCc1ccco1)c1ccc(OCc2ccccc2)cc1	–	123	–	–	–
O=[N+]([O-])c1ccc(-c2ccn[nH]2)o1	–	·	–	-128.9	–
C[C@@H]1CN([C@H](C)CO)C(=O)c2cc(NC(=O)Nc3cccc4ccccc34)ccc2O[C@@H]1CN(C)Cc1ccc(C(=O)Nc2ccccc2N)cc1	–	149	·	·	·
C(=C\c1ccc(C2[C@@H]3CN(Cc4cccnc4)C[C@H]2N3)cc1)/c1ccccc1 (some centres not stated)	–	·	·	·	·
C[C@H](CO)N1C[C@H](C)[C@@H](CN(C)C(=O)CCCN(C)C)OCCCC[C@H](C)Oc2ccc(NC(=O)CCC(F)(F)F)cc2C1=O	–	–	·	·	·
O=C(O)C[C@@H]1C=C[C@@H](NC(=O)CCN2CCCCC2)[C@H](CO)O1	–	·	·	·	·
SMILES	PGC1a acetyl inh	C2C12 statin	Rce1 inhib	AI-2 QS modul	HIF activator
COc1ccc(NC(=O)N(C)C[C@@H]2Oc3cc(C#CCN(C)C)ccc3S(=O)(=O)N([C@@H](C)CO)C[C@@H]2C)cc1	–	–	·	·	·
CCOC(=O)C1C(c2cccc(F)c2)NC(=S)NC1(O)C(F)(F)F (configuration not stated)	–	98.2	–	–	–
CCC(C(=O)Nc1ccccc1)c1ccccc1 (configuration not stated)	–	·	–	–	–
CO[C@H]1CN(C)C(=O)c2cc(NC(=O)c3ccno3)ccc2OC[C@H](C)NC[C@@H]1C	–	–	·	·	·
CC(C)CC#Cc1cnc2c(c1)C(=O)N([C@H](C)CO)C[C@@H](C)[C@@H](CN(C)C(=O)Cc1ccccc1)O2	–	–	·	·	·
COc1cccc(CCNC(=O)CC2C(=O)NCCN2Cc2ccc(Cl)c(F)c2)c1 (configuration not stated)	–	–	–	–	–
CC(=O)Nc1ccccc1	–	–	·	·	·
Cc1ccnc(SCC(=O)Nc2cc(C)on2)n1	–	·	–	–	–
COC(=O)c1cn(CC(=O)N2C(C)CCCC2C)c2ccccc12 (configuration not stated)	–	105	–	–	–
O=C(c1ccco1)N1CCN(C(=O)C2Cc3ccccc3CN2S(=O)(=O)c2ccc(F)cc2)CC1 (configuration not stated)	–	–	–	–	–
O=C(C[C@H]1CC[C@H](NC(=O)NC2CCCCC2)[C@H](CO)O1)NCc1ccc(Cl)cc1	54	–	·	·	·
Cc1ccc(-c2ccc(C3[C@@H]4CN(S(=O)(=O)c5cccc(C)c5)C[C@H]3N4)cc2)cc1 (some centres not stated)	–	·	·	·	·
CCOc1nnc(C)c2c(C)n(-c3ccc(Cl)cc3)nc12	–	118.8	–	–	–
O=c1c2c3c(sc2nc2n1CCCS2)CCCC3	–	114	·	–	–
CN1C(=O)c2cc(NC(=O)c3cnccn3)ccc2OC[C@@H]2O[C@@H](CC(=O)NCC3CC3)CC[C@H]21	–	·	·	·	·
COc1ccc(NC(=O)N(C)C[C@H]2Oc3cc(-c4cccc(C(=O)N(C)C)c4)ccc3S(=O)(=O)N([C@@H](C)CO)C[C@H]2C)cc1	–	–	·	·	·
CC(C)C[C@H]1CN([C@@H](Cc2ccc(O)cc2)CN2CCC[C@@H]2CN2C(=S)NC[C@@H]2Cc2ccccc2)C(=S)N1CC1CCCCCC1	–	–	·	·	·
C[C@H]1CN([C@@H](C)CO)C(=O)c2cc(NC(=O)Nc3ccc4c(c3)OCO4)ccc2O[C@@H]1CN(C)C(=O)Nc1ccc(C(F)(F)F)cc1	–	91	·	·	·
COCCCn1cnc2c(c1=O)c1nc3ccccc3nc1n2-c1ccccc1	–	127.0	–	–	–
COc1ccc(/C=N/NC(=O)Cn2nnc3ccccc32)cc1OC	·	·	–	-91.9	–
CC(C)CC#Cc1ccc2c(c1)O[C@H](CN(C)Cc1ccccc1)[C@@H](C)CN([C@H](C)CO)S2(=O)=O	52	·	·	·	·
O=C(C[C@@H]1CC[C@@H]2[C@H](COC[C@@H](O)CN2Cc2ccncc2)O1)NCc1ccccc1Cl	–	–	·	·	·
